Inconclusive results are not listed. Where a call stands in place of a potency, no number is given. Activity calls are given as the source filed them. Calls follow the shape of the dose curve; as a rule, active = well fitted curve in the direction sought with a large enough effect; inconclusive = small, poorly fitted or top-dose-only effect, or another doubt; inactive = no such curve, though single readings can be large; an effect the other way counts as inactive or inconclusive.
What was measured:
[1] = biological target: Rap guanine nucleotide exchange factor 3 (Homo sapiens) (UniProt O95398); assay: Confirmatory qHTS for antagonist of cAMP-regulated guanine nucleotide exchange factor 3 (EPAC1) (AID 1645880); also: nearly all actives have a fitted effect of over 55% in size; also: potency is read from the fitted curve at half-maximal effect
Outline: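 Released BODIPY-GDP fluoresces less than Rap1-bound BODIPY-GDP; the signal is followed at 480/540 nm at 5-min intervals over 30 min, after 5 min at room temperature. Reactions contain 100 nM EPAC1, 250 nM RAP1B-BODIPY-GDP and 50 uM GDP; results are normalized to ATA and DMSO.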

[2] = biological target: Rap guanine nucleotide exchange factor 3 (Homo sapiens) (UniProt O95398); assay: Confirmatory qHTS for agonist of cAMP-regulated guanine nucleotide exchange factor 3 (EPAC1) (AID 1645881);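 also: EPAC1 catalysed release of BODIPY-GDP from Rap1B seen as fluorescence loss; nearly all actives have a fitted effect of over 75% in size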
[3] = biological target: Rap guanine nucleotide exchange factor 4 (Homo sapiens) (UniProt Q8WZA2); assay: Confirmatory qHTS for agonist of cAMP-regulated guanine nucleotide exchange factor 4 (EPAC2) (AID 1645884);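 also: nucleotide exchange releases bodipy-GDP from Rap1 and this lowers its fluorescence; nearly all actives have a fitted effect of over 65% in size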
[4] = biological target: Rap guanine nucleotide exchange factor 4 (Homo sapiens) (UniProt Q8WZA2); assay: Confirmatory qHTS for antagonist of cAMP-regulated guanine nucleotide exchange factor 4 (EPAC2) (AID 1645885); also: nearly all actives have a fitted effect of over 25% in size; also: potency is read from the fitted curve at half-maximal effect
[5] = biological target: Rap guanine nucleotide exchange factor 3 (Homo sapiens) (UniProt O95398); assay: Counterscreen qHTS for antagonist of cAMP-regulated guanine nucleotide exchange factor 3 (EPAC1) (AID 1645888)
Outline: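 Rap1B–BODIPY-GDP (250 nM) with 50 uM GDP; compounds pin-transferred to 9.74 nM–152 uM final (activator) or from 7.32 nM upwards (inhibitor). Fluorescence Ex/Em 480/540 nm read at 5 and 30 min, then after adding cAMP or buffer, at room temperature.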

Sequence of Rap guanine nucleotide exchange factor 3 (Homo sapiens) (O95398 whole entry, looked up): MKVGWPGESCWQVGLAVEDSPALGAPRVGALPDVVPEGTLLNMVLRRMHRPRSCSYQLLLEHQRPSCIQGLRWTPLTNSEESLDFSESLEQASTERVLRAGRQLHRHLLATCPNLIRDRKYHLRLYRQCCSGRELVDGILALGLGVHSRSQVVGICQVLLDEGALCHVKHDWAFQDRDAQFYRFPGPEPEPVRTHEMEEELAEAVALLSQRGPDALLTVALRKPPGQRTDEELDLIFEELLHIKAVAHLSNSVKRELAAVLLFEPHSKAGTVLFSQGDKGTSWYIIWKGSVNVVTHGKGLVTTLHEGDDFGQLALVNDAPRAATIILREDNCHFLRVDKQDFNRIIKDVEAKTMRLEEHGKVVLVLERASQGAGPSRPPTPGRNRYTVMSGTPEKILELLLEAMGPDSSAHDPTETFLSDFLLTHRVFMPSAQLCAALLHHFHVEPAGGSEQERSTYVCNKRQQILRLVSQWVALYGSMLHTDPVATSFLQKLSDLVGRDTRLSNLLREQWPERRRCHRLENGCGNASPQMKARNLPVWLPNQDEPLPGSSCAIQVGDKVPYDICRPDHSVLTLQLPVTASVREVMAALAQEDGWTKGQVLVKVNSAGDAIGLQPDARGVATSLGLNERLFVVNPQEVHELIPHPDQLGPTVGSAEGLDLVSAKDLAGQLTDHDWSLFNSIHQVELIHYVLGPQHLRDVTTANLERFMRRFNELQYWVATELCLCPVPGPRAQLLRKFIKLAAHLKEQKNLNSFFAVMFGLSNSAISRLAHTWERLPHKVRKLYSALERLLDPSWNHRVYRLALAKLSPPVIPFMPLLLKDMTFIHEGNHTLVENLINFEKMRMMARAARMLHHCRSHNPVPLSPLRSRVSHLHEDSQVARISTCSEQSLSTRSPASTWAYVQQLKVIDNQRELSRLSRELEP
Sequence of Rap guanine nucleotide exchange factor 4 (Homo sapiens) (Q8WZA2 whole entry, looked up): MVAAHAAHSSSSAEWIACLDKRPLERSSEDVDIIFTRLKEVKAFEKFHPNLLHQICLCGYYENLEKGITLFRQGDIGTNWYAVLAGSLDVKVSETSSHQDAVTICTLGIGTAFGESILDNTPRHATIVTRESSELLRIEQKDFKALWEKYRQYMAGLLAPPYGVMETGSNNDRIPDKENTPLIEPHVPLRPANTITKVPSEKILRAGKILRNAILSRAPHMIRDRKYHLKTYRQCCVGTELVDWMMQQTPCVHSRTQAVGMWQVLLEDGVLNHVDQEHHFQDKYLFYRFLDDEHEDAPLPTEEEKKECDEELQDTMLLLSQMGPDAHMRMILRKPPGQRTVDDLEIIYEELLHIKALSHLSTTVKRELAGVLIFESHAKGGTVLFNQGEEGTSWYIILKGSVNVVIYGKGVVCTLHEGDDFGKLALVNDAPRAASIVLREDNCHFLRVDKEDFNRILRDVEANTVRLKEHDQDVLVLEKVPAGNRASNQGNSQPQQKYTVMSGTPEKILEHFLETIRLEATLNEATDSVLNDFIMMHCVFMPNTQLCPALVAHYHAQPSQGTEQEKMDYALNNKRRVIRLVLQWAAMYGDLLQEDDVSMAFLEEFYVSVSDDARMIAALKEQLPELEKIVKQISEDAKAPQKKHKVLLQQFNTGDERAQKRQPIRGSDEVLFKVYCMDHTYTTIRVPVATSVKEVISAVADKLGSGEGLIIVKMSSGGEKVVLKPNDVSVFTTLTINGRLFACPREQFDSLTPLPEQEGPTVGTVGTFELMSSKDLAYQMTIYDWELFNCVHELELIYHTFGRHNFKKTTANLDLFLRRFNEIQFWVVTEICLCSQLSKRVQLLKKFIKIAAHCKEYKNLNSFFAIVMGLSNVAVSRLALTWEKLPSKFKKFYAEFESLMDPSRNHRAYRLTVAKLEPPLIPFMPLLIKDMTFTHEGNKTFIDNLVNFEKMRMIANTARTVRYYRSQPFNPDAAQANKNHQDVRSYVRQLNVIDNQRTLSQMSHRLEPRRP

| SMILES | Potency [1] | Potency [2] | Potency [3] | Potency [4] | Potency [5] | activation [3] | activity change, negative = inhibition [5] |
| --- | --- | --- | --- | --- | --- | --- | --- |
| COc1ccc(NC(=O)c2ccc3c(SCC(=O)O)c4c(nc3c2)CCCC4)c(OC)c1 | 75.7 µM (active) | inactive | inactive | inactive | inactive |  |  |
| Cn1cc(C(c2ccccc2)c2ccc(Cl)s2)c2ccccc21 (stereo not given) | inactive | inactive | inactive | inactive | inactive |  |  |
| CSC1=NC2(CCN(C(=O)NC3CCCCC3)CC2)N=C1c1ccc(C)cc1 | inactive | inactive | inactive | inactive | inactive |  |  |
| COc1cccc(CC(=O)Nc2ccc(S(=O)(=O)Nc3nccs3)cc2)c1 | inactive | inactive |  | inactive |  | -3.47% [at 17.1 µM, percent relative to cAMP agonist control] (inactive) | -17.8% [at 30.8 µM] (inactive) |
| Cc1ccc2cc(CN(Cc3ccco3)C(=O)c3ccco3)c3nnnn3c2c1 | inactive | inactive | inactive | 75.7 µM (active) | inactive |  |  |
| COc1ccc(NC(=O)c2c(-c3ccccc3)c(-c3ccccc3)nn(C)c2=O)cc1OC | inactive | inactive | inactive | inactive | inactive |  |  |
| Cc1ccc(C(=O)c2coc3ccc(O)c(Cl)c23)cc1 | inactive | inactive | inactive | 84.9 µM (active) | inactive |  |  |
| CCC(=Cc1ccccc1OC)c1ccncc1 | inactive | inactive | inactive | inactive | inactive |  |  |
| Cc1cc(OC(C)C(=O)NCCc2c[nH]c3ccccc23)c2c(C)cc(=O)oc2c1 (stereo not given) | inactive | inactive | inactive | inactive | inactive |  |  |
| CCn1c2ccccc2c2cc(NC(=O)CSc3nnc(-c4cccc(C)c4)o3)ccc21 | inactive | inactive |  | inactive |  | 3.98% [at 17.1 µM, percent relative to cAMP agonist control] (inactive) | 9.03% [at 30.8 µM] (inactive) |
| COc1ccc(-c2oc3c4c2C(=O)OCCOC4CCC3)cc1 (stereo not given) | inactive | inactive | inactive | inactive | inactive |  |  |
| Cc1cccc(C(=O)Nc2ccc3c(c2)ncn3C)c1 | inactive | inactive | inactive | inactive | inactive |  |  |
| Cc1onc(-c2ccccc2)c1C(=O)c1c[nH]c(C(=O)NCCCN2CCOCC2)c1 | inactive | inactive |  | inactive |  | -2.44% [at 17.1 µM, percent relative to cAMP agonist control] (inactive) | -20.3% [at 30.8 µM] (inactive) |
| CCc1ccccc1Oc1nc(NC(C)C)nc2ccsc12 | inactive | inactive |  | inactive |  | 7.29% [at 17.1 µM, percent relative to cAMP agonist control] (inactive) | -29.4% [at 30.8 µM] (inactive) |
| CC(Oc1ccc(-c2nnco2)cc1)C(=O)N1CCOCC1 (stereo not given) | inactive | inactive | inactive | inactive | inactive |  |  |
| CSc1nc2c(c(C(F)(F)F)n1)CC(C)CC2 (stereo not given) | inactive | inactive | inactive | inactive | inactive |  |  |
| COc1cccc(OCCOc2ccc(/C=C3\C(=N)N4N=C(S(C)(=O)=O)SC4=NC3=O)cc2OC)c1 | 37.9 µM (active) | inactive | inactive | inactive | inactive |  |  |
| COC(=O)c1ccc2nc(-c3ccc(C)cc3)c(Cc3ccc(C)cc3)n2c1 | inactive | inactive | inactive | 37.9 µM (active) | inactive |  |  |
| CCCC(=O)O[C@@H]1C[C@@H](C)N(C(=O)c2ccccc2)c2ccc(C)cc21 | inactive | inactive | inactive | inactive | inactive |  |  |
| CCCN1CCN(S(=O)(=O)c2ccc3c(c2)NC(=O)C(C)C(=O)N3)CC1 (stereo not given) | inactive | inactive | inactive | inactive | inactive |  |  |
| CCCCN(CCCC)S(=O)(=O)c1ccc(C(=O)Nc2sc3c(c2C(N)=O)CCN(CC)C3)cc1 | inactive | inactive | inactive | inactive | inactive |  |  |
| CCNC(=O)COc1ccc(/C=C2\COc3ccccc3C2=O)cc1OC | inactive | inactive |  | inactive |  | 4.45% [at 17.1 µM, percent relative to cAMP agonist control] (inactive) | 0.373% [at 30.8 µM] (inactive) |
| CC(SC1=NCCN1S(=O)(=O)c1ccc(F)cc1)c1ccccc1 (stereo not given) | inactive | inactive | inactive | 12 µM (active) | inactive |  |  |
| COC(=O)c1c(SC)nc2ccccc2c1OCc1ccccc1C | inactive | inactive | inactive | inactive | inactive |  |  |
